Reference: ChEMBL document CHEMBL3988442, “University of Dundee, Small-Polar-MMV Screening Library” (2021)
For part of these data: Potency and affinity values are given separately.

Experiments:
Design in all cases: scale not given: direction of the effect not stated beside the values
[1] = target: Protein translocase subunit SecA (Escherichia coli (strain K12)) (UniProt P10408); test: Assay to Identify E. coli SecA ATPase Inhibitors; type: functional; conditions: 30 µM
[2] = target: T1, Ubiquitin-activating enzyme e1, putative (Leishmania donovani (strain BPK282A1)) (UniProt E9BSI1); test: Leishmania donovani Ubiquitin Activating Enzyme (LdE1); type: functional; conditions: 30 µM
T1 sequence (whole entry): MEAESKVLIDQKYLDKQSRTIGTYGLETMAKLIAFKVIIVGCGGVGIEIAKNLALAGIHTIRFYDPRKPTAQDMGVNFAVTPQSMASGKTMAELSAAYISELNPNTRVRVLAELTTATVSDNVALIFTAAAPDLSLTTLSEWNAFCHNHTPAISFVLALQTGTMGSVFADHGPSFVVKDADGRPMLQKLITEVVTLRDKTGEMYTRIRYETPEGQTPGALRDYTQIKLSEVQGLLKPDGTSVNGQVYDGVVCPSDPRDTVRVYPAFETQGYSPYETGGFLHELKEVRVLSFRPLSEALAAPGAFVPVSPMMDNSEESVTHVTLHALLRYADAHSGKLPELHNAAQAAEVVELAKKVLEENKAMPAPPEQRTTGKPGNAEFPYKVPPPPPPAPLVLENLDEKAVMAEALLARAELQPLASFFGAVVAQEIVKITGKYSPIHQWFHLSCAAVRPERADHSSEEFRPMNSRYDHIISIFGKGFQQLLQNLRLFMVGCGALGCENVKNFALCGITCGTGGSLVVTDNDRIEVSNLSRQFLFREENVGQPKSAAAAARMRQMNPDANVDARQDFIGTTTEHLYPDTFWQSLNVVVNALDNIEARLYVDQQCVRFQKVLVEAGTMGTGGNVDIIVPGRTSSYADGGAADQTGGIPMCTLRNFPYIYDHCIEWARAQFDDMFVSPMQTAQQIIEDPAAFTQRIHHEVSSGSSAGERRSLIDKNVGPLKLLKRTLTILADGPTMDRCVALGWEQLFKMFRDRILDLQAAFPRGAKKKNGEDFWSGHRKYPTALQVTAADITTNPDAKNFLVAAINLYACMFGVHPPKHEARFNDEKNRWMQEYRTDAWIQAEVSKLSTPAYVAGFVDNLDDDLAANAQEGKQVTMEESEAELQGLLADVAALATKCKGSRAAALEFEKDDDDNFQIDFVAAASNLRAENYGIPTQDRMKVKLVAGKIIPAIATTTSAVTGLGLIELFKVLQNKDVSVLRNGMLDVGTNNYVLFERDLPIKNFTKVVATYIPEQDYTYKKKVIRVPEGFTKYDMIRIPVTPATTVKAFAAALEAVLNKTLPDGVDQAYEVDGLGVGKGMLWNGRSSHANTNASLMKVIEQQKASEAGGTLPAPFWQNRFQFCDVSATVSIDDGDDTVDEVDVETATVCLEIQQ

[3] = target: AMP-activated protein kinase, AMPK (Homo sapiens) (UniProt P54646+O43741+P54619+Q9UGJ0+Q9Y478+Q13131+Q9UGI9); test: AMP-dependent Kinase enzyme assay. An in vitro enzyme assay that detects ADP turnover that is directly proportional to AMPK activity. This uses naive AMPK that is activated during the assay with MK-8722; type: functional; conditions: 30 µM
[4] = target: Sialic acid-binding Ig-like lectin 9 (Homo sapiens) (UniProt Q9Y336); test: Hs-Siglec9 ALPHAscreen SOP 20170721; conditions: 10 µM
Sequence of Sialic acid-binding Ig-like lectin 9 (Homo sapiens) (Q9Y336 whole entry): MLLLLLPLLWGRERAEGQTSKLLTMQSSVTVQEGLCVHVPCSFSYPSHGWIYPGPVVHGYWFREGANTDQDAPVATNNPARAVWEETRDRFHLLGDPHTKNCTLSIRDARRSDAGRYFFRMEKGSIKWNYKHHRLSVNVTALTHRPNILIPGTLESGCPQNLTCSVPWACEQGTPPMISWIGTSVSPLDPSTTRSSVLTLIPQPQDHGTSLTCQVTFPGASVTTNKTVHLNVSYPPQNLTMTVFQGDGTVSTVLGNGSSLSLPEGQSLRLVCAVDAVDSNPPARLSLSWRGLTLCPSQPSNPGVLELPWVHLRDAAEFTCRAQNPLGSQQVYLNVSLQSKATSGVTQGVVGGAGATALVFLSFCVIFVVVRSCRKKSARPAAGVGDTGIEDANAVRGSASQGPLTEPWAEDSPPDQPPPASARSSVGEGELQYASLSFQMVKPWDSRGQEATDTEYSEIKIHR

[5] = system: Trypanosoma cruzi; test: Trypanosoma cruzi phosphomannomutase and mannose-1-phosphate guanylyltransferase assay; type: functional; conditions: 10 µM
[6] = target: T2, Arginase-2, mitochondrial (Homo sapiens) (UniProt P78540); test: in vitro enzyme assay to detect the production of urea directly proportional to the activity of Arginase II; type: functional; conditions: 33.3 µM; also: in the data most compounds retested in dose-response had high values
T2 sequence (whole entry): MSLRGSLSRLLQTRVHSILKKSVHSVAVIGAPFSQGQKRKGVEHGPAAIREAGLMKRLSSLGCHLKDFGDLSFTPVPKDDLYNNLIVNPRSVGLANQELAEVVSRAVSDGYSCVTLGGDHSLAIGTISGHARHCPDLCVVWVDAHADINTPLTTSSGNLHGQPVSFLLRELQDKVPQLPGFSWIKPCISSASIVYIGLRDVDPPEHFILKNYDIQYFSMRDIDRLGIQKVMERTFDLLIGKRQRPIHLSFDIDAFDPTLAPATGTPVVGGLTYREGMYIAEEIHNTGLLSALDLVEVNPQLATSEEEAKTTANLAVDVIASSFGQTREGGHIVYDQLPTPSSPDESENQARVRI

[7] = target: T3, Proteasome subunit beta (Trypanosoma cruzi) (UniProt O96673); test: Trypanosoma cruzi proteasome chymotrypsin-like activity (TcProtChymo) assay.; also: in the data most compounds retested in dose-response had high values; type: functional; conditions: 9.37 µM
T3 sequence (whole entry): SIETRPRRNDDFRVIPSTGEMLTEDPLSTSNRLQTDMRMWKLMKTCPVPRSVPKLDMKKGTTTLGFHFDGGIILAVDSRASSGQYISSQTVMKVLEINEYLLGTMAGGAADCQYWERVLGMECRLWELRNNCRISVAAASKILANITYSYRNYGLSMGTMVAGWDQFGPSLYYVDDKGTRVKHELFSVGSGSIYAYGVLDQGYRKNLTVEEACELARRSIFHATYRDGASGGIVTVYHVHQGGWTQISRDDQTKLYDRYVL

[8] = species: Homo sapiens; test: To identify inhibition of the IFN signalling (Jak-Stat) pathway via expression of an eGFP reporter gene under the control of an IFN-stimulated response element (ISRE) containing MxA promoter.; type: functional; conditions: 30 µM
[9] = target: T4, Tyrosyl-tRNA synthetase, putative (Trypanosoma cruzi (strain CL Brener)) (UniProt Q4DSP6); test: Trypanosoma cruzi tyrosyl tRNA synthetase (TcYRS) _High Tyrosine SOP; type: functional; conditions: 30 µM; also: in the data most compounds retested in dose-response had high values
T4 sequence (whole entry): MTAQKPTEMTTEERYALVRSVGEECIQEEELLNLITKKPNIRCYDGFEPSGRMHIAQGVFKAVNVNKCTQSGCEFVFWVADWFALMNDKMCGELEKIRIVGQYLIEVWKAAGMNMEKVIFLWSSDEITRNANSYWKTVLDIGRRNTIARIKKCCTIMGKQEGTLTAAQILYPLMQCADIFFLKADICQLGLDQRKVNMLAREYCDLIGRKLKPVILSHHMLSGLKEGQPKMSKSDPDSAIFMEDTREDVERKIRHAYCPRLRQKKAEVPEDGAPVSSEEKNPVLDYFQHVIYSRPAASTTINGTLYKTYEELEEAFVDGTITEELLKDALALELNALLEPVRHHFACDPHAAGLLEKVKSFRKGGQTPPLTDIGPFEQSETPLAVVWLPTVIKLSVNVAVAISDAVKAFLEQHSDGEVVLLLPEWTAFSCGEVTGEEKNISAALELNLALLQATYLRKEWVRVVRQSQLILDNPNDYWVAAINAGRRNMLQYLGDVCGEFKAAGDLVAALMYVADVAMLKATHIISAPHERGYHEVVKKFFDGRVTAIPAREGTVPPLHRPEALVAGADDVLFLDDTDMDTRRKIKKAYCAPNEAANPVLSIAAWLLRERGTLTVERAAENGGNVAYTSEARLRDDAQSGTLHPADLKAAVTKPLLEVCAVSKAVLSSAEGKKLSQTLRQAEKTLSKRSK

[10] = target: T4, Tyrosyl-tRNA synthetase, putative (Trypanosoma cruzi (strain CL Brener)); test: Trypanosoma cruzi tyrosyl tRNA synthetase (TcYRS) SOP; type: functional; conditions: 30 µM
[11] = target: Chromo domain-containing protein 1 (Saccharomyces cerevisiae (strain ATCC 204508 / S288c) (Baker's yeast)) (UniProt P32657); test: ScCHD-1 Enzyme Inhibition Assay; type: functional; conditions: 30 µM; also: in the data most compounds retested in dose-response had high values
Sequence of Chromo domain-containing protein 1 (Saccharomyces cerevisiae (strain ATCC 204508 / S288c) (Baker's yeast)) (P32657 whole entry, the tested form may be a part): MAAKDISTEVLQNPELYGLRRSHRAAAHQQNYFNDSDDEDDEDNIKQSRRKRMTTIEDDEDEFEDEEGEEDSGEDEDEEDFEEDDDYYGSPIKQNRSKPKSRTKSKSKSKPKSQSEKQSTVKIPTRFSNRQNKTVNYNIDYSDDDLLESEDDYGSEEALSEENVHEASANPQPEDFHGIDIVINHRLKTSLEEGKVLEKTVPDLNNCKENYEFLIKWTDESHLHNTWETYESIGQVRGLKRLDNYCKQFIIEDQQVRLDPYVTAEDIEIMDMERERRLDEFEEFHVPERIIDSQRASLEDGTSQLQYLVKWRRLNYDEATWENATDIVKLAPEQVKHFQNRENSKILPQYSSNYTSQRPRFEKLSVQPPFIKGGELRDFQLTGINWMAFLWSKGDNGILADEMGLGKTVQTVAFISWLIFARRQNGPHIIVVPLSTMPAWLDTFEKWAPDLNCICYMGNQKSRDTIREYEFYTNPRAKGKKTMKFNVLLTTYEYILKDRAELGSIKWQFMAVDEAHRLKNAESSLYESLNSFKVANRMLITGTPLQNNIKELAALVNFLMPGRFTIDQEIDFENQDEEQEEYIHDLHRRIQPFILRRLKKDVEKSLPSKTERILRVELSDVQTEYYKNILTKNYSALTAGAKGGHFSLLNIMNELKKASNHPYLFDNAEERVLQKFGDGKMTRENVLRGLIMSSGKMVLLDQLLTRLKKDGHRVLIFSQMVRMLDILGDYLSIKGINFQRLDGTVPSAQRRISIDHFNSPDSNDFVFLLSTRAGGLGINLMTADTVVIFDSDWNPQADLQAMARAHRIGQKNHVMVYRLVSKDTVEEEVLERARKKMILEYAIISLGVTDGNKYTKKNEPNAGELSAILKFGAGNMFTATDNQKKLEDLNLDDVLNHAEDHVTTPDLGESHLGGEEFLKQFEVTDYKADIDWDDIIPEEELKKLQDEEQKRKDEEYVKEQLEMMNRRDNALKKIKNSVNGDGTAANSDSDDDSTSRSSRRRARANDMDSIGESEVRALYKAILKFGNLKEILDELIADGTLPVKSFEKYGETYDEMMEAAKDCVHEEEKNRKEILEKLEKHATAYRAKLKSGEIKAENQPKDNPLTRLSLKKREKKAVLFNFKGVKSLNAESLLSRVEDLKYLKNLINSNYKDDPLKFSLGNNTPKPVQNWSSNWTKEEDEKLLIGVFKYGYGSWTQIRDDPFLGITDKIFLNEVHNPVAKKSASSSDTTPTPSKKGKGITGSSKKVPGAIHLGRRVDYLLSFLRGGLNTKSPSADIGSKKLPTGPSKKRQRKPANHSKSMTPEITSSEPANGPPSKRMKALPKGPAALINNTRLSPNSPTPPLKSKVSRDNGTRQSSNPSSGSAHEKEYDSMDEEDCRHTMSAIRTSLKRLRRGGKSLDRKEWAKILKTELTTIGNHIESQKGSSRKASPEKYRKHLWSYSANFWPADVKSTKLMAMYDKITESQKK

Sequence of Protein translocase subunit SecA (Escherichia coli (strain K12)) (P10408 whole entry): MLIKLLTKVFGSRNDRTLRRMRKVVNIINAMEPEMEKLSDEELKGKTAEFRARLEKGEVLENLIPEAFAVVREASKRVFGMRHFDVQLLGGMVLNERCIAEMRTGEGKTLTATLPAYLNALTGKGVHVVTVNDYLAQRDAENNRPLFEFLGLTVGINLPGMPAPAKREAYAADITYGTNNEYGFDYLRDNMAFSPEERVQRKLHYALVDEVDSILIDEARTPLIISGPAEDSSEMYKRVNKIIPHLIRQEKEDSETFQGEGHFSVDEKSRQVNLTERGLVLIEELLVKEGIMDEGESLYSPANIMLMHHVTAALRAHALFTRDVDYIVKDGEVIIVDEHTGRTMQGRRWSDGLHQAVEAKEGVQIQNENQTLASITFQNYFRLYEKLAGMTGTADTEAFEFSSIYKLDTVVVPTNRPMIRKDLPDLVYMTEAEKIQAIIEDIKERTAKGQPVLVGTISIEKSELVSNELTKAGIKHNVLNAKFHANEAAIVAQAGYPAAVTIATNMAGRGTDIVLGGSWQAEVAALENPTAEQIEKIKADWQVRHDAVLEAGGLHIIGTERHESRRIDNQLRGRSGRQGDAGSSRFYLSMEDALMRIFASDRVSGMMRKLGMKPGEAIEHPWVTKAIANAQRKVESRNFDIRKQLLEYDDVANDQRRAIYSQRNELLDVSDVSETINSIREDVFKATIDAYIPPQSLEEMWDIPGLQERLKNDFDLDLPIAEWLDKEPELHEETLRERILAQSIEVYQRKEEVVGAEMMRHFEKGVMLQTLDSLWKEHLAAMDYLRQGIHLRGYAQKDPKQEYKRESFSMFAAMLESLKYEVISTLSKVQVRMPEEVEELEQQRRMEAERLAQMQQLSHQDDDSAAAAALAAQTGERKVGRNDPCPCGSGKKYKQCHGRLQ

Question: How did the Percent Effect [1] turn out when O=C(CCOc1ccccc1)N1CCC(Nc2cccnn2)CC1 was run?
Answer: -6.73%

Question: What about the Percent Effect [2] of the same compound?
Answer: 13.2%

Question: What about the Percent Effect [3] of the same compound?
Answer: -7.1%

Question: And the Percent Effect [4]?
Answer: 16.8%

Question: What about the Percent Effect [5] of the same compound?
Answer: 2.15%

Question: And the Percent Effect [6]?
Answer: -0.719%

Question: What about the Percent Effect [7] of the same compound?
Answer: 5.5%

Question: What about the Percent Effect [8] of the same compound?
Answer: 8.93%

Question: What about the Percent Effect [9] of the same compound?
Answer: 6.4%

Question: What about the Percent Effect [10] of the same compound?
Answer: 18.5%

Question: What about the Percent Effect [11] of the same compound?
Answer: -5.39%

Question: For O=S(=O)(c1ccccc1)N1CCN(CCn2ccnc2)CC1, which Percent Effect [1] is on record?
Answer: -6.59%

Question: What about the Percent Effect [2] of the same compound?
Answer: 2.74%

Question: And the Percent Effect [3]?
Answer: -6.09%

Question: And the Percent Effect [4]?
Answer: -6.85%

Question: And the Percent Effect [5]?
Answer: 0.979%

Question: And the Percent Effect [6]?
Answer: 3.64%

Question: What about the Percent Effect [7] of the same compound?
Answer: 7.28%

Question: And the Percent Effect [8]?
Answer: 6.13%

Question: What about the Percent Effect [9] of the same compound?
Answer: 6.45%

Question: And the Percent Effect [10]?
Answer: 7.5%

Question: What about the Percent Effect [11] of the same compound?
Answer: -3.52%

Question: CCN1CC(C(=O)N2CCC(Oc3ccccc3C)CC2)CC1=O (stereo unspecified) was tested. Which Percent Effect [1] did it give?
Answer: -1.72%

Question: What about the Percent Effect [2] of the same compound?
Answer: 2.74%

Question: And the Percent Effect [3]?
Answer: 2.75%

Question: And the Percent Effect [4]?
Answer: 3.46%

Question: What about the Percent Effect [5] of the same compound?
Answer: -7.94%

Question: What about the Percent Effect [6] of the same compound?
Answer: 2%

Question: And the Percent Effect [7]?
Answer: 8.65%

Question: What about the Percent Effect [8] of the same compound?
Answer: 7.65%

Question: And the Percent Effect [9]?
Answer: 3.12%

Question: And the Percent Effect [10]?
Answer: 21%

Question: What about the Percent Effect [11] of the same compound?
Answer: -0.203%

Question: Cc1cc(C)n(CC2CCCN2C(=O)c2ccc3c(c2)OCO3)n1 (stereo unspecified) was tested. Which Percent Effect [1] did it give?
Answer: -1.47%

Question: What about the Percent Effect [2] of the same compound?
Answer: 6.33%

Question: And the Percent Effect [3]?
Answer: 1.3%

Question: What about the Percent Effect [4] of the same compound?
Answer: -3.57%

Question: And the Percent Effect [5]?
Answer: 2.15%

Question: And the Percent Effect [6]?
Answer: -1.5%

Question: And the Percent Effect [7]?
Answer: 8.75%

Question: And the Percent Effect [8]?
Answer: 1.15%

Question: And the Percent Effect [9]?
Answer: 2.08%

Question: And the Percent Effect [10]?
Answer: 2.53%

Question: What about the Percent Effect [11] of the same compound?
Answer: 0.284%

Question: Cc1cc(C(F)(F)F)nn1C(C)C(=O)Nc1ccncc1 (stereo unspecified) was tested. Which Percent Effect [1] did it give?
Answer: -1.07%

Question: What about the Percent Effect [2] of the same compound?
Answer: 25.3%

Question: And the Percent Effect [3]?
Answer: -4.73%

Question: What about the Percent Effect [4] of the same compound?
Answer: -5.25%

Question: What about the Percent Effect [5] of the same compound?
Answer: -0.982%

Question: What about the Percent Effect [6] of the same compound?
Answer: -12.2%

Question: What about the Percent Effect [7] of the same compound?
Answer: 8.87%

Question: What about the Percent Effect [8] of the same compound?
Answer: 13.8%

Question: What about the Percent Effect [9] of the same compound?
Answer: 2.12%

Question: And the Percent Effect [10]?
Answer: 12.8%

Question: And the Percent Effect [11]?
Answer: -9.26%

Question: For CCCOc1ccc(NC(=O)NCCC(=O)N(C)C)cc1Cl, which Percent Effect [1] is on record?
Answer: -2.86%

Question: What about the Percent Effect [2] of the same compound?
Answer: 13.7%

Question: What about the Percent Effect [3] of the same compound?
Answer: -18.2%

Question: And the Percent Effect [4]?
Answer: 4.95%

Question: And the Percent Effect [5]?
Answer: 4.5%

Question: What about the Percent Effect [6] of the same compound?
Answer: 0.909%

Question: And the Percent Effect [7]?
Answer: 19%

Question: And the Percent Effect [8]?
Answer: 12.8%

Question: What about the Percent Effect [9] of the same compound?
Answer: 4.3%

Question: What about the Percent Effect [10] of the same compound?
Answer: 12.5%

Question: What about the Percent Effect [11] of the same compound?
Answer: -6.34%
